Shown are actives, neighbours in structure and some others; about 7.3% of the full set was active somewhere.
AmpC inh detg: AmpC beta-lactamase inhibition with detergent present. AmpC hydrolysis of nitrocefin, absorbance 480 nm, 0.01% Triton. 0.041% of 370,000 active. Potency, µM (titrated, usually from 114 µM), without a hit: top-dose activity change, negative = inhibition, most hits filed as inhibitors. P00811;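 further: potency means the concentration at half of the fitted maximal effect; 0% = no-compound wells and -100% = no-enzyme wells; nearly all actives have a fitted effect of over 25% in size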
Target sequence (P00811 whole entry, looked up): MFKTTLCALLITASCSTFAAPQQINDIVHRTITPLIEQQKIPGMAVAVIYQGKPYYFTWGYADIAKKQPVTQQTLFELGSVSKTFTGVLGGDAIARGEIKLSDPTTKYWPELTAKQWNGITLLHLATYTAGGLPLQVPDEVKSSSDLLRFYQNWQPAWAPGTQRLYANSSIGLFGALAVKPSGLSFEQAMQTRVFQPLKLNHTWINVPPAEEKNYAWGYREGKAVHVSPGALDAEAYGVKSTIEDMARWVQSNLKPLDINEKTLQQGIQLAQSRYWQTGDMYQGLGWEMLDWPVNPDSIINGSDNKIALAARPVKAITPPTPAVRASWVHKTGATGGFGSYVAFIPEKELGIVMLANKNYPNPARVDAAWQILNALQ
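AmpC (5.3 nM in the dispensed reagent) in 20 mM phosphate pH 7.0 with 0.01% (detergent screen) or 0.0001% Triton X-100 was preincubated with compounds for 15 min at room temperature. Nitrocefin was then added from an 800 uM solution, and hydrolysis was followed at 480 nm.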
HCV inh: blocks hepatitis C virus | Potency, µM (highest dose often 41.8 µM), without a hit: at the top dose activity change, negative = inhibition, usual class: inhibitors | Huh7.5.1 HCVcc-Cre infection, luciferase reporter, 44 h | AID 651820 | 3.4% of 340,000 active; further: potency means the concentration at half of the fitted maximal effect
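1,000 cells/well; 4 h culture; + compound; + HCVcc-Cre (~0.5 moi); 44 h; luciferase substrate, RT 15 min; read 15 sec.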
HCMV inh: blocks human cytomegalovirus replication; HFF cells, HCMV-luciferase reporter, 72 h; active compounds read low; activity change, negative = inhibition, % at 57.5 µM; 4.5% of 410,000 active; AID 1259415; in the data active means activity change below about -60%; inconclusive means no clear call, values can overlap the other calls; inactive means above about -39%
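Cell-based, HFFs, 1000 cells/well, 16 h 37C; cpds in DMSO + HCMV-luc, MOI 1 PFU/cell; 72 h 37C; OneGlo luminescence after 5 min RT; norm. to buffer vs Salinomycin 10uM.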
FMDV inh: antivirals against foot and mouth disease virus; FMDV antiviral cell-based qHTS; Potency, µM (titrated, usually from 57.9 µM), for the others: top-dose activity change, negative = inhibition, hits mostly inhibitors; 1.2% of 410,000 active; AID 1159524; calls by dose curve; tested in HEK293T cells; further: read-out not given here; potency means the concentration at half of the fitted maximal effect; nearly all actives have a fitted effect of over 45% in size
AmpC no deterg: blocks E. coli AmpC beta-lactamase in detergent-free assay | P00811 | AmpC nitrocefin hydrolysis, absorbance 480 nm, 0.0001% Triton | Potency, µM (highest dose often 57.1 µM), for inactives: at the highest dose activity change, negative = inhibition, hits mostly inhibitors | 0.52% of 330,000 active;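 further: potency means the concentration at half of the fitted maximal effect; plate controls were no compound for no effect and no enzyme for full effect; nearly all actives have a fitted effect of over 20% in size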
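AmpC (5.3 nM in the dispensed reagent) in 20 mM phosphate pH 7.0 with 0.01% (detergent screen) or 0.0001% Triton X-100 was preincubated with compounds for 15 min at room temperature. Nitrocefin was then added from an 800 uM solution, and hydrolysis was followed at 480 nm.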
An asterisk follows results filed as active; ? = inconclusive; . = not tested or not shown; + = active, no number; [ ] = dose if it differs, or a comment. Unless noted, the call rests on the fitted dose curve; in most records, active means well fitted curve in the direction sought with a large enough effect; inconclusive means small, poorly fitted or top-dose-only effect, or another doubt; inactive means no such curve, though single readings can be large; an effect the other way counts as inactive or inconclusive. Unless noted, on the % scale 0 is the no-effect control and ±100 the full control effect.

SMILES	AmpC inh detg	HCV inh	HCMV inh	FMDV inh	AmpC no deterg
Cc1ccc(Cl)cc1N1CCN(C(=O)c2ccccc2SCC(=O)N2CCCC2)CC1	-3%	11µM*	-13	?	167%
CN(C)S(=O)(=O)c1cccc(N=C2SCCN2Cc2ccccc2)c1	-11%	10µM*	-6	?	-10%
COc1ccc(N(C)C(=O)C2CCCN2S(=O)(=O)c2cccc3nsnc23)c(OC)c1 (stereo not drawn)	6%	-2%	.	8%	43%
O=C1C=Cc2cccc3ccc(O)c1c23	.	?	-68*	9%	.
O=C(NC(=S)NCc1ccccc1)c1ccc2c(c1)OCO2	?	9%	41	50%	-35%
Cc1nc2ccccc2c(=O)n1/N=C/c1ccc2ccccc2c1O	-1%	-26%	-82*	?	53%
COc1ccc(/C=C/c2c(-c3ccccc3OC)sc3ccccc23)cc1OC	.	?	15	-2%	-17%
C=CCSc1nnc2c(n1)[nH]c1c(C)cccc12	-6%	7.9µM*	-37	.	-33%
CN1CCN(C2Cc3cc(Cl)ccc3Sc3cc(F)ccc32)CC1 (stereo not drawn)	.	?	-78*	?	.
O=C(NCC1(N2CCOCC2)CCCCCC1)c1cnn(-c2nccc(-c3ccco3)n2)c1C1CC1	.	.	.	0%	.
CC(/C=C/c1cccc([N+](=O)[O-])c1)=N/NC(=O)c1cccnc1	-1%	13%	-62*	-7%	-10%
Cc1ccc(C2=NC(=O)/C(=C/c3cc(O)c(O)c(Br)c3)S2)cc1	2%	-12%	0	?	18µM*
NS(=O)(=O)c1ccc2nc(-c3ccccc3)c(-c3ccccc3)nc2c1	-1%	?	9	-22%	-20%
CCc1ccc(NC(=O)CSc2ccc(-c3sc(C)nc3C)nn2)cc1	-1%	11µM*	-39	-21%	101%
CCOc1ccc(CCNC(=O)C2CCN(Cc3nc(-c4ccc(OC)c(OC)c4)oc3C)CC2)cc1OCC	2%	.	9	-21%	.
Cc1ccc(NC(=O)CSc2ccccc2)cc1S(=O)(=O)N1CCCCC1	7%	13µM*	?	?	-31%
CC(=O)/C(C#N)=C1\NC(=O)C(Cc2ccccc2Cl)S1 (stereo not drawn)	3%	0%	-95*	51%	-25%
CCCCCC(=O)N1C[C@H](O)[C@@H](n2cc(C3CC3)nn2)C[C@@H]1c1ccc(Cl)cc1	.	.	-39	-18%	.
CCC(=O)n1nc(NCc2ccccc2OC)nc1NCc1ccccc1OC	-12%	11µM*	0	?	-2%
CSc1ncccc1C(=O)NC1CCCc2c1cnn2-c1ccc(C)c(C)c1 (stereo not drawn)	2%	8.9µM*	-29	28µM*	24%
Cc1c(Cc2ccccc2)c(=O)oc2cc(OCC(=O)N3CCC(C(=O)O)CC3)ccc12	?	?	21	-11%	-7%
O=C(Nc1ccccn1)c1ccc(Br)c(S(=O)(=O)N2CCCCC2)c1	0%	19%	3	?	-37%
COC(=O)c1ccc2c(=O)n(Cc3ccco3)c(SCC(=O)Nc3cc(C)on3)nc2c1	-1%	-23%	-95*	0%	-3%[2.29 µM]
CC(=O)NC(=S)Nc1sc2c(c1C#N)CCCCC2	3%	?	8	0%	-18%
O=S1(=O)N[C@H](Cc2ccccc2)COc2cccc(F)c21	.	.	-22	.	.
SMILES	AmpC inh detg	HCV inh	HCMV inh	FMDV inh	AmpC no deterg
Cc1nc(SCc2ccccc2)[nH]c(=O)c1CC(=O)OCC(C)C	-1%	2%	-15	3%	-30%
Cc1cc2oc(=O)cc(CN3CCN(C/C=C/c4ccccc4)CC3)c2cc1O	-5%	.	-20	.	12%
COC(=O)/C(=C1/Oc2cc(C)oc(=O)c2S1)C(F)(F)F	-15%	10µM*	?	28µM*	-16%
O=C(COc1cccnc1[N+](=O)[O-])NCCc1ccc(Cl)cc1	1%	-14%	-34	17%	10%
CCCCNc1cccc2c1S(=O)(=O)N[C@H](C)CO2	.	.	50	.	.
C=CCc1cc(Cl)ccc1OCCOCCNC(C)(C)C	-2%	?	-71*	-21%	55%
COc1ccc2nccnc2c1[N+](=O)[O-]	-1%	11%	-21	7%	-15%
COC(=O)/C=c1/sc2nc3ccccc3n2c1=O	45µM*	8%	5	2%	-34%
CCOc1cccc(/C=N/NC(=O)c2cc(-c3cccn3C)n[nH]2)c1O	-4%	11µM*	-38	13%	-38%
COc1ccc(Cn2c(=O)[nH]c3cc(C(=O)Nc4ccc(N5CCN(C)CC5)cc4)ccc32)cc1	9%	?	-26	-14%	-3%
Cc1ccc(C2=NN(C(=O)CCl)C(c3cccs3)C2)o1 (stereo not drawn)	-7%	?	-100*	14µM*	-10%
CCc1cc2c(cc3c(=O)n(CC(=O)N4CCC(C)CC4)nc(CC)n32)s1	-6%	.	-38	-4%	.
CC(=O)Nc1ccc(NC(=O)c2nc(SCc3ccccc3C)ncc2Cl)cc1	25%	.	-15	0%	.
Cc1ccccc1C1(CC(=O)N2CCCCC2C)CC(=O)N(Cc2cccnc2)C1=O (stereo not drawn)	.	.	.	6%	.
COc1cc(NC(=O)C(CC(C)C)NS(=O)(=O)c2ccc3c(c2)CCCC(=O)N3)cc(OC)c1 (stereo not drawn)	0%	.	14	1%	.
Cc1cc(=O)n2nc(N3CCC(C(=O)NCc4cccc(Br)c4)CC3)sc2n1	5%	-6%	-20	1%	107%
COc1ccccc1-c1nc2ccccc2nc1-c1ccccc1	-15%	-19%	-63*	0%	-14%
CC1C(=O)N(Cc2cn(CCC3OCCCO3)nn2)CCS(=O)(=O)N1Cc1ccc(-c2ccccc2)cc1 (stereo not drawn)	.	.	3	-3%	.
Cc1ccccc1CC(=O)OCC(=O)Nc1ccc(C)c(S(=O)(=O)N2CCCCC2)c1	9%	?	34	?	-26%
C=CC[C@@H](CC(=O)N[C@@H](CO)Cc1ccccc1)C(=O)N[C@H](COC(=O)[C@@H](CC=C)CC(=O)OC(C)(C)C)Cc1c[nH]c2ccccc12	.	?	-7	35µM*	205%
CCC1=Nc2cc(C(=O)NCc3ccco3)ccc2Sc2ccc(Cl)cc21	-8%	?	-67*	-14%	-21%
